Assay outcomes from PubChem.
In the library only some 3.5% were active in any assay of this set; here they are far more common.
Pf apPOL block: Pf-apPOL inhibitors, biochemical, fluorescence | Plasmodium falciparum apicoplast DNA polymerase (apPOL) | Recombinant Pf-apPOL, molecular beacon fluorescence, 1.5 h | 210,000 compounds, 0.25% hits | inhibition, % at 10 µM | AID 1794808, 2022
mHTT-CaM PPI inh: mutant huntingtin-calmodulin interaction inhibitors – biochemical, AlphaScreen, primary screen; P42858; AlphaScreen His-mHTT/GST-CaM binding, luminescence; inhibition, % at 15 µM; 190,000 compounds, 3.6% hits
Numbers stand for hits; 0 = inactive; - = no result given. No stated cut-off is given here; in the data, active means inhibition above about 50%; inactive means the rest.

SMILES | Pf apPOL block | mHTT-CaM PPI inh
O=C(OCCN(CC12CC3CC(CC(C3)C1)C2)C(=O)c1ccco1)c1ccco1 | - | 0
Oc1c(C(Nc2cccc(C(F)(F)F)c2)c2ccccn2)ccc2cccnc12 (stereo unspecified) | 0 | 99
O=C(NC1CCCC1)c1csc(-c2ccnc(N3CCCCC3)c2)n1 | 0 | 0
Cc1ccc(C2=NC3(CCNCC3)NC(c3cc(Cl)ccc3O)C2)cc1C (stereo unspecified) | 0 | 0
COc1ccccc1NCC(=O)c1ccc(C)c(C)c1 | 64.6 | 0
COc1ccc(C2Nc3ccccc3NC3=C2C(=O)CC(c2ccccc2)C3)cc1 (stereo unspecified) | 0 | 0
COc1ccc(-n2c(C)ccc2C)cc1Cl | 0 | 61.6
COc1ccc(C(NC(=O)CN2C(=O)c3ccccc3C2=O)c2ccccc2)cc1 (stereo unspecified) | 0 | 0
O=c1[nH]c2c(Cl)cccc2c(O)c1-c1nc(-c2ccc(F)cc2)no1 | 0 | 0
CCOc1ccc(C(=O)Nc2cccc(F)c2)cc1Cl | 0 | 0
Cc1sc2ncnc(Nc3ccc(N4CCCCC4)cc3)c2c1C | 0 | 0
CCn1cc(CN2CCC(C(=O)NCc3cccc(Cl)c3)CC2)c2cc(OC)ccc21 | 0 | 90
COc1ccc(C)cc1NCc1ccccc1C | 0 | 81
Cc1noc2ncnc(SCC(=O)Nc3ccccc3Cl)c12 | 0 | -
CCCc1ccc(Oc2cn[nH]c2-c2ccc(O)c(C)c2O)cc1 | 0 | 90
CN(C)S(=O)(=O)c1ccc(C(=O)N2CCN(CCn3cccn3)CC2)cc1 | 0 | 0
COc1ccc(-c2csc(/C(C#N)=C/c3ccc(OC)o3)n2)cc1 | 0 | 69
Cn1cnnc1SCC(=O)c1cccs1 | 98 | 0
COc1ccc(-c2c3c(=O)n(C)c(=O)n(C)c3c3cccnn23)cc1 | 0 | 0
CC(C)(C)n1nc2c(c1NC(=O)c1ccco1)CS(=O)C2 (stereo unspecified) | 0 | 0
NC(=O)C1CCN(c2nc(-c3ccc(Cl)cc3Cl)cs2)CC1 | 0 | 0
Cc1sc2cc(C(=O)N3CCCCCC3)[nH]c2c1CN1CCOCC1 | 0 | 58.8
COc1ccc([C@H]2C[C@@H](n3cc(-c4ccc(F)cc4)nn3)[C@H](O)CN2Cc2cccs2)cc1 | 0 | 0
CSc1nc2c(c(Nc3ccc(N(C)C)cc3)n1)CCC2 | 0 | 57.2
COc1ccccc1CNC(=O)C1CCCN(C(=O)c2ccccc2Cl)C1 (stereo unspecified) | 0 | 0
SMILES | Pf apPOL block | mHTT-CaM PPI inh
O=c1[nH]c2ccc(Br)cc2c(-c2ccccc2)c1C1=NNC(c2ccco2)C1 (stereo unspecified) | 0 | 100.0
OC(COC12CC3CC(CC(C3)C1)C2)CN1CCN(c2cccc(C(F)(F)F)c2)CC1 (stereo unspecified) | 0 | 0
CCOc1ccc(NC(=O)c2c(NC(=O)CN3CCN(C)CC3)sc3c2CCC3)cc1 | 0 | 0
CCn1ccc2sc(C)c(C(=O)N3CCCCC3)c2c1=O | 0 | 0
COc1ccc(OC)c(N2C(=O)C3C4C=CC(CC4)C3C2=O)c1 (stereo unspecified) | 0 | 0
COc1cc(C2Nc3ccc([N+](=O)[O-])cc3C3C=CCC32)cc(OC)c1OC (stereo unspecified) | 0 | 71.0
O=C(CNS(=O)(=O)c1ccc(F)c(Cl)c1)N1CCCC1 | 0 | 0
COc1cccc(CNC(=O)c2c[nH]n3c(=O)c(Cl)c(C)nc23)c1 | 0 | 52
O=C(CSc1cn(Cc2ccccc2Cl)c2ccccc12)Nc1ccc2c(c1)OCO2 | 0 | 0
COc1cccc(CNC(=O)c2c[nH]n3c(=O)c(Cc4ccccc4F)c(C)nc23)c1 | 0 | 72
Cc1nc2c(C(=O)NCCC(C)C)cnn2c(C)c1Cc1ccc(F)cc1 | 0 | 0
Cc1ccc(S(=O)(=O)N=C2C=C(Br)C(=O)C(Br)=C2)cc1 | 0 | 0
O=C(Cc1cccc(F)c1)N1CCCC1c1nc(-c2cccc(Cl)c2)no1 (stereo unspecified) | 0 | 0
O=C(Cc1nnc(-c2cccc(F)c2)o1)NC1CC1 | 0 | 0
CC(C)NC(=O)c1ccccc1NC(=O)Cc1ccccc1 | 0 | 0
CCCC(=O)N(CCN1CCOCC1)c1nc2ccc(Br)cc2s1 | 0 | 0
COCCN=C1Nc2ccccc2NC12CCCN(C(=O)Cc1c(F)cccc1Cl)C2 (stereo unspecified) | 0 | 0
Cc1ccc([C@H]2C[C@@H](n3cc(C4CC4)nn3)[C@H](O)CN2Cc2cccs2)cc1 | 0 | 0
CC(Nc1cc(N2CCN(C(=O)c3cccs3)CC2)ccc1[N+](=O)[O-])c1ccccc1 (stereo unspecified) | 0 | 0
O=C1CSC2(C(=O)Nc3ccc(Br)cc32)N1c1cccc([N+](=O)[O-])c1 (stereo unspecified) | 0 | 0
CN(C)C=CC=C1CCCC1=O | 89.3 | -
CCN(CC)c1ccc(C=C2C(=O)OC(c3ccccc3)OC2=O)cc1 (stereo unspecified) | 0 | 0
COc1ccc(-c2ccccc2[C@H]2[C@@H]3C=CCC[C@@]3(C)C(=O)N2Cc2ccccc2)cc1 | 0 | 67.0
O=c1[nH]c2ccc(N=Cc3cc(Br)cc(Br)c3O)cc2[nH]1 | 0 | 61
Cc1ccc([C@H]2C[C@H](n3cc(C4CC4)nn3)[C@@H](O)CN2CC2CCCCC2)cc1 | 0 | 0
SMILES | Pf apPOL block | mHTT-CaM PPI inh
COc1ccc(-c2ccc(/C=C3\SC(=N)NC3=O)o2)c([N+](=O)[O-])c1 | 0 | 59
Cc1cc(C)cc(NC(=O)CN(c2cc(C(F)(F)F)ccc2Cl)S(C)(=O)=O)c1 | 0 | 0
O=C1Nc2ccccc2S/C1=C\C(=O)N1CCN(c2ccc(F)cc2)CC1 | 0 | 0
CCn1c(N2CCC(C(=O)NCc3cccc(Cl)c3)CC2)cc(=O)n(C)c1=O | 0 | 58.6
CC1(C)CC(=O)C(C=Nc2ncccc2C(=O)O)=C(O)C1 | 0 | 0
COCCCNC(=O)c1cnn2c(C)c(Cc3ccccc3C)c(C)nc12 | 0 | 0
CCCn1cc2c3c(cccc31)CN(C(=O)C1CCCC1)CC2 | 0 | 0
CC1CN(C(=O)Nc2ccccc2Cl)c2ccccc2O1 (stereo unspecified) | 0 | 0
O=C(Nc1ccc(O)cc1)N(c1ccccc1)c1ccccc1 | 0 | 0
O=[N+]([O-])c1ccccc1CNc1ccc2cn[nH]c2c1 | 0 | 59
Cc1nc(N)sc1-c1csc(Nc2ccc([N+](=O)[O-])cc2)n1 | 0 | 98.7
O=[N+]([O-])c1ccc(OS(=O)(=O)c2ccc3ccccc3c2)c2ncccc12 | - | 100
CC(=O)Oc1ccc2ccccc2c1-c1c(OC(C)=O)ccc2ccccc12 | 0 | -
COc1ccc(C(=O)Nc2nnc(C3CC(=O)N(c4ccccc4)C3)o2)cc1OC (stereo unspecified) | 0 | 61
Cc1cccc(-c2cc3n(n2)CCCN(C(=O)Cc2ccccc2F)C3)c1 | 0 | 73
COc1ccc(C)cc1N1CCN(C(=O)c2ccccc2F)C(C)C1=O (stereo unspecified) | 0 | 0
CCOc1cc(/C=C2\C(=O)ON=C2C)cc(Br)c1OCc1ccc(F)cc1 | 0 | 75.0
CCn1cc2c3c(cccc31)CN(C(=O)c1cccc(F)c1)CC2 | 0 | 0
CCC(C)Oc1ccc(-c2noc(C)n2)cc1OC (stereo unspecified) | 0 | 0
Cc1cc(NS(=O)(=O)c2ccc(NC(=O)C(Cl)(Cl)Cl)cc2)nc(C)n1 | 86 | 0
